Results on 13 compounds are retold here after PubChem BioAssay (NCI).

Compounds without any hit were thinned out: in the full panel of roughly 83,000, 20% have a hit.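 Compound tested at a single concentration for 48 hours in 96-well plates; a percent growth value below 10 was scored as active.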 Unmarked numbers belong to inactive results. Active and inactive are the calls of the source.

The test system of the test is SN12C renal. In words: NCI-60 one-dose screen, 48 h (100 = growth as untreated, 0 = no growth, -100 = all killed). The settings on record: 10 µM unless noted.
For the compound `Cc1cc(C)c(S(=O)(=O)N2CCN(c3cc4c(cc3F)c(=O)c(C(=O)O)cn4C3CC3)CC2)c(C)c1`, the growth is 13.9%.
Then `CCn1cc(C(=O)O)c(=O)c2cc(F)c(N3CCN(S(=O)(=O)c4ccc(OC)c(OC)c4)CC3)cc21`, with 101%; and `Cc1ccc(S(=O)(=O)OCC(=O)Nc2ccc(C(=O)O)c(O)c2)cc1`, with 105%.
In the case of `O=S(=O)(c1ccccc1)n1ccc(-c2ccc3c(c2)CCO3)n1`, the growth is 67.9%.
Turning to `Clc1ccc(-c2nc(-c3ccco3)cn3ccnc23)cc1`, the growth is 65.7%.
In the case of `CCn1cc(C(=O)O)c(=O)c2cc(F)c(N3CCN(S(=O)(=O)c4cccc5ccccc45)CC3)cc21` it was 11.9%; in that of `O=P([O-])(O)OP(=O)([O-])O.[NH-][C@H]1CCCC[C@@H]1[NH-].[OH-].[OH-].[Pt+4]`, 105%; in that of `O=C(CC(O)c1ccncc1)c1ccccc1` (stereo not drawn), -22.2% (active).
As to `O=c1oc2c([nH]c3ccc4ccccc4c32)c2ccccc12`, the growth was 106%.
Then `Nc1c(C(=O)Nc2ccccc2)sc2nc3c(cc12)CCC3`, with 85%; and `COc1ccc(C2CC(c3cccs3)=NN2c2ccc(S(=O)(=O)NC(=O)NCc3cccc(OC)c3)cc2)cc1` (stereo not drawn), with 112%.
As for `COc1cc(NC(=O)CSc2nc3ccc(C)cc3c(=O)n2-c2ccccc2)cc(OC)c1OC`, the growth was 92.8%.
Turning to `Cc1ccc(S(=O)(=O)OC2COCOC2C(OS(=O)(=O)c2ccc(C)cc2)C2OCOCC2OS(=O)(=O)c2ccc(C)cc2)cc1` (stereo not drawn), the growth is 91.3%.
